# Screens (PubChem)
# U2OS ROS induce = inducers of reactive oxygen species in cancer cells. U2OS ROS induction, H2DCF-DA fluorescence. ROS induction (% of piperlongumine), % at 10 µM. 46,000 tested, 2% active; in the data active means ROS induction above about 79%, passing the limit was not always enough;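 further: 0% = DMSO vehicle median and 100% = reference compound median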
# * hit, by the source's call. The entries come from a sample that favours hits as a whole.
SMILES,U2OS ROS induce
Nc1cc(N)nc(SCC(=O)N2CCN(c3ccc(Cl)cc3)CC2)n1,85.8*
O=C(NCc1ccccn1)c1cc(-c2ccccc2)on1,-6.6
C[C@H]1CN([C@@H](C)CO)C(=O)c2cc(NC(=O)Nc3cccc4ccccc34)ccc2O[C@@H]1CN(C)C(=O)Nc1ccc(C(F)(F)F)cc1,79.8*
Cc1ccc(S(=O)(=O)Nc2cccc3c2O[C@@H](CN(C)C(=O)Nc2ccc(F)cc2)[C@@H](C)CN([C@@H](C)CO)C3=O)cc1,4.1
COc1ccc(NC(=O)CN(c2ccc(F)c(Cl)c2)S(C)(=O)=O)c(OC)c1,4.3
C[C@@H]1CCCCO[C@@H](CN(C)Cc2ccc(C(F)(F)F)cc2)[C@@H](C)CN([C@H](C)CO)C(=O)c2cc(NC(=O)c3ccncc3)ccc2O1,98.0*
O=C(CNC(=O)c1ccccc1F)NCc1ccco1,-14.4
Cc1noc(C)c1S(=O)(=O)N(C)C[C@@H]1Oc2c(NC(=O)c3nc4ccccc4s3)cccc2C(=O)N([C@H](C)CO)C[C@@H]1C,2.7
C[C@@H]1CN([C@@H](C)CO)C(=O)Cc2cc(NC(=O)NC3CCCCC3)ccc2O[C@@H]1CN(C)Cc1ccc(-c2ccccc2)cc1,14.0
COc1ccc2nc(SCC(=O)Nc3cccc(C(F)(F)F)c3)[nH]c2c1,-5.7
C[C@@H]1CN([C@H](C)CO)C(=O)c2cccc(NS(=O)(=O)c3cn(C)cn3)c2O[C@@H]1CN(C)Cc1ccc(-c2ccccc2)cc1,8.2
C[C@@H]1CN([C@H](C)CO)C(=O)Cc2cc(NS(=O)(=O)c3ccccc3)ccc2O[C@H]1CN(C)C(=O)Nc1cccc2ccccc12,97.6*
C[C@H]1CN([C@@H](C)CO)C(=O)Cc2cc(NS(=O)(=O)c3ccc(F)cc3)ccc2O[C@H]1CN(C)S(=O)(=O)c1ccccc1,106.2*
COc1ccc(CN(C)C[C@H]2Oc3c(NC(=O)Nc4c(C)noc4C)cccc3C(=O)N([C@H](C)CO)C[C@@H]2C)cc1,-4.5
COc1ccc(NC(=O)Nc2ccc3c(c2)CC(=O)N([C@@H](C)CO)C[C@@H](C)[C@@H](CN(C)S(=O)(=O)c2ccccc2)O3)cc1,5.9
C[C@H]1CN([C@@H](C)CO)C(=O)Cc2cc(NC(=O)Cc3cn(C)c4ccccc34)ccc2O[C@@H]1CN(C)Cc1ccncc1,35.2
CCn1c(SCC(=O)c2ccc(F)cc2)nnc1-c1cccc([N+](=O)[O-])c1,-3.0
C[C@@H]1CCCCO[C@H](CN(C)S(=O)(=O)c2ccc(Cl)cc2)[C@@H](C)CN([C@H](C)CO)C(=O)c2cc(NC(=O)Nc3ccccc3)ccc2O1,18.2
C[C@H]1CN([C@@H](C)CO)C(=O)c2cccc(NC(=O)NC3CCCCC3)c2O[C@H]1CN(C)Cc1ccc(-c2ccccc2)cc1,11.6
C[C@@H]1CN([C@@H](C)CO)C(=O)c2cc(NC(=O)NC3CCCCC3)ccc2O[C@H]1CN(C)Cc1ccc(Oc2ccccc2)cc1,50.0
Cc1ccc(NC(=O)CN(C)S(=O)(=O)c2ccc(F)cc2)c(C)c1,-0.9
C[C@H](CO)N1C[C@H](C)[C@@H](CN(C)Cc2ccc(-c3ccccc3)cc2)Oc2ccc(N(C)C)cc2C1=O,93.5*
Cc1noc(C)c1S(=O)(=O)Nc1ccc2c(c1)C(=O)N([C@@H](C)CO)C[C@@H](C)[C@@H](CN(C)S(=O)(=O)c1cn(C)cn1)O2,-6.1
O=C(COc1ccc(Cl)cc1Cl)NCCO,3.8
Cc1noc(C)c1NC(=O)N(C)C[C@H]1OCCCC[C@@H](C)Oc2ccc(NS(=O)(=O)c3ccc(Cl)cc3)cc2C(=O)N([C@H](C)CO)C[C@@H]1C,-4.0
SMILES,U2OS ROS induce
C=CCN1C(=O)C2(C(C#N)=C(N)Oc3c2c(=O)oc2ccccc32)c2ccccc21 (stereo unspecified),13.2
C[C@@H]1CN([C@H](C)CO)C(=O)c2cccc(NC(=O)C3CCOCC3)c2O[C@H]1CN(C)Cc1ccc(-c2ccccc2)cc1,100.0*
COc1ccc(S(=O)(=O)Nc2cccc3c2O[C@H](CN(C)S(=O)(=O)c2ccccc2)[C@@H](C)CN([C@@H](C)CO)C3=O)cc1,-1.1
c1ccc(COc2ccc(Oc3nc(N4CCOCC4)nc(N4CCOCC4)n3)nn2)cc1,-1.4
COc1ccc(-c2coc3c(CC=C(C)C)c(O)c(OC)cc3c2=O)cc1,2.6
COc1ccc(-n2cc(-c3ccccc3)c3c(NCc4ccccc4)ncnc32)cc1,43.7
Cc1ccc(Nc2nc(N)nc(CSCCO)n2)cc1,-2.9
Cc1ccc(C(=O)CSc2nc(C)nc3sc4c(c23)CCCC4)cc1,4.6
Cc1ccc(C(=O)CSc2nc3sc(C)c(C)c3c(=O)[nH]2)cc1,21.8
C[C@@H]1CCCCO[C@H](CN(C)Cc2ccccc2)[C@@H](C)CN([C@H](C)CO)C(=O)c2cc(NC(=O)c3ccncc3)ccc2O1,10.8
COc1c(O[C@@H]2O[C@H](CO)[C@@H](O)[C@H](O)[C@H]2O)cc2oc(-c3ccc(O)cc3)cc(=O)c2c1O,-5.8
C[C@@H]1CN([C@H](C)CO)C(=O)c2cccc(NC(=O)NC3CCCCC3)c2O[C@@H]1CN(C)Cc1ccc(-c2ccccc2)cc1,101.3*
CCOC(=O)c1cnc2c(ccc3ccccc32)c1NCC(C)C,15.1
O=C(CCN1C(=O)/C(=C/c2ccc(Cl)cc2)SC1=S)Nc1ccccc1,10.1
COC(=O)c1cc(CO)cc(O)c1C(=O)c1c(O)cccc1O,2.1
O=C(CSc1nnc(-c2ccccc2O)n1-c1ccccc1)N1CCN(c2ccccc2)CC1,11.6
